# PubChem BioAssay
# Values joined by “and” are separate entries in the source; they are usually repeats but may differ in a detail not shown here. Equal values may be shown once. Active and inactive are the calls of the source.
# Key:
# [1] = small molecules captured by biotinylated probe aFSTL3 – biochemical, small-molecule microarray, fluorescence 635/667, stem cell growth factor project, primary screen (AID 1064); conditions: higher = more signal;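 also: measures binding of the biotinylated anti-FSTL3 antibody to printed compounds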
# [2] = binders from COS7 lysate, DM2A8 probe, primary screen, torsin A project, cell lysate, small-molecule microarray, fluorescence 635/667 (AID 1065); conditions: higher = more signal, COS7 lysate expressing mutant human TOR1A
# [3] = small molecules captured by biotinylated probe aFGF2 – biochemical, small-molecule microarray, fluorescence 635/667, stem cell growth factor project, primary screen (AID 1067); conditions: higher = more signal;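 also: measures binding of biotinylated aFGF2 protein to printed compounds on slides; z-score merges feature fluorescence and signal-to-noise across triplicate slides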
# [4] = small molecules captured by biotinylated probe aFGF10 – biochemical, small-molecule microarray, fluorescence 635/667, stem cell growth factor project, primary screen (AID 1071); conditions: higher = more signal;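 also: score merges 667 nm spot intensity and signal to noise from triplicate slides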
# [5] = target: Neurogenic locus notch homolog protein 2 (Homo sapiens) (UniProt Q04721); test: small molecules binding Notch2 protein – biochemical, small-molecule microarray, 635 nm fluorescence, stem cell growth factors, primary screen (AID 1073); conditions: higher = more signal
# Neurogenic locus notch homolog protein 2 (Homo sapiens), sequence (Q04721 whole entry, looked up, canonical isoform): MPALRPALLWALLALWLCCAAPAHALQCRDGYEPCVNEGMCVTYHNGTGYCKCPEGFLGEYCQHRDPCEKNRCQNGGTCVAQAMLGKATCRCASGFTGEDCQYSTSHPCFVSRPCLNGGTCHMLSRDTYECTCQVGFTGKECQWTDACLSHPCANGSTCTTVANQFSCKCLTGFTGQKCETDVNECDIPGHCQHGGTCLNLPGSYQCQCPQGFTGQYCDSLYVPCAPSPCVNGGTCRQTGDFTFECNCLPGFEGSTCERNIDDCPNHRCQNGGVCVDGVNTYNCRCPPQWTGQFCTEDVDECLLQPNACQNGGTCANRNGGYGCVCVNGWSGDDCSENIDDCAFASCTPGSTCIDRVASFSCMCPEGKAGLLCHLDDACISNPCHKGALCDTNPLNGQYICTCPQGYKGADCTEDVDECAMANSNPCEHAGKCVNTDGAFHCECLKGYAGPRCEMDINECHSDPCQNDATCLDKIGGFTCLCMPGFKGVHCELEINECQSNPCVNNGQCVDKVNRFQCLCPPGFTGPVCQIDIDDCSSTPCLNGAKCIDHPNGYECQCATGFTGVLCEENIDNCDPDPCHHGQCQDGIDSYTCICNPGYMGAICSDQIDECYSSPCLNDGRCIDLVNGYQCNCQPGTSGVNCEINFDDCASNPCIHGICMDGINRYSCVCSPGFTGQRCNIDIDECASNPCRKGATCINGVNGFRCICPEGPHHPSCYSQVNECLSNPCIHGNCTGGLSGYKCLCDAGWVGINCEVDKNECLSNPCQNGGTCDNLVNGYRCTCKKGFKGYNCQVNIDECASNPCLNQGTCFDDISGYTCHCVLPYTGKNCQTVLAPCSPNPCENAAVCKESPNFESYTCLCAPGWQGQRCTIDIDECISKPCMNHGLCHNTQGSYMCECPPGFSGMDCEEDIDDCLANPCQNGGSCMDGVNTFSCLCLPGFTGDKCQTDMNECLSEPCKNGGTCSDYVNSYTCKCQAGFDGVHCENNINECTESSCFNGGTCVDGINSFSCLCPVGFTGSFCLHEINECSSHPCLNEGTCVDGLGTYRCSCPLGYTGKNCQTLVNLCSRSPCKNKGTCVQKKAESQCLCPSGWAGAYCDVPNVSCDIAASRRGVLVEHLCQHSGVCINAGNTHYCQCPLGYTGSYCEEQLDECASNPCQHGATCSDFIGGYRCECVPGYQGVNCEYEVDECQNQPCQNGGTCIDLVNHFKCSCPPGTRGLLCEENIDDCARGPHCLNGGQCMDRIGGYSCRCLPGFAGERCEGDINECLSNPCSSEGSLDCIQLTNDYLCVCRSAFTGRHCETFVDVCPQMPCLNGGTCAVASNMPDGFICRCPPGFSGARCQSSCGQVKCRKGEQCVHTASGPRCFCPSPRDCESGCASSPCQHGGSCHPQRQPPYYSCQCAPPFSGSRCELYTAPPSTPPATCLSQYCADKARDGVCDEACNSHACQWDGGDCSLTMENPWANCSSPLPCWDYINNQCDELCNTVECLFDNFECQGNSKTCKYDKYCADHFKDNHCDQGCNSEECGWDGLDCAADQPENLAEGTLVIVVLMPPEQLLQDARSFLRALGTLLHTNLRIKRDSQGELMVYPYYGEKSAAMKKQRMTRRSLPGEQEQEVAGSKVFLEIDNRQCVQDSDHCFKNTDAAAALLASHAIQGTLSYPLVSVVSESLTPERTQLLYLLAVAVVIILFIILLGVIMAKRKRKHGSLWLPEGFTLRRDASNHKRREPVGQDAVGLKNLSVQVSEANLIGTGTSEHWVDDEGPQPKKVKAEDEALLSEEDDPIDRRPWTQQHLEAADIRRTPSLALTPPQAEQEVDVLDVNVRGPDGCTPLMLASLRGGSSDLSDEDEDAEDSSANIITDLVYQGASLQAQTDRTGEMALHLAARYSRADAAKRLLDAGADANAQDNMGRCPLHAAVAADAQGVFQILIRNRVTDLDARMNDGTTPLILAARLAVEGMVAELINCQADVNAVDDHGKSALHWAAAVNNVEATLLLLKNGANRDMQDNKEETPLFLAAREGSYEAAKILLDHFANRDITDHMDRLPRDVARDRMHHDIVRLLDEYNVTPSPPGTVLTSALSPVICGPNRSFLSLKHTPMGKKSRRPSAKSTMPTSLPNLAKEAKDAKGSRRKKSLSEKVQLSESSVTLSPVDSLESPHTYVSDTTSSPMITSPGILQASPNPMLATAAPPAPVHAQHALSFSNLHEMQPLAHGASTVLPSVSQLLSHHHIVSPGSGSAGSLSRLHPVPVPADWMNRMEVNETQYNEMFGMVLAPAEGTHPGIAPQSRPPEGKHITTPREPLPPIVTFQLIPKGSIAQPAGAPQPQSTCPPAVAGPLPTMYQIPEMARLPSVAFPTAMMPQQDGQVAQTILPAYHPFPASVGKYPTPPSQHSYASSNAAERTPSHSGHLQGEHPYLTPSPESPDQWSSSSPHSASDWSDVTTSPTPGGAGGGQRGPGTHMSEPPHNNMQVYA
# [6] = target: Pro-neuregulin-1, membrane-bound isoform (Homo sapiens) (UniProt Q02297); test: small molecules binding neuregulin-1 protein – biochemical, small-molecule microarray, fluorescence 635/667, psychiatric disease protein project, primary screen (AID 1075); conditions: NRG1 binding, 635 nm fluorescence, higher = more signal;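 also: score combines 667 nm spot fluorescence with signal to noise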
# Pro-neuregulin-1, membrane-bound isoform (Homo sapiens), sequence (Q02297 whole entry, looked up, the tested form may be a part, canonical isoform): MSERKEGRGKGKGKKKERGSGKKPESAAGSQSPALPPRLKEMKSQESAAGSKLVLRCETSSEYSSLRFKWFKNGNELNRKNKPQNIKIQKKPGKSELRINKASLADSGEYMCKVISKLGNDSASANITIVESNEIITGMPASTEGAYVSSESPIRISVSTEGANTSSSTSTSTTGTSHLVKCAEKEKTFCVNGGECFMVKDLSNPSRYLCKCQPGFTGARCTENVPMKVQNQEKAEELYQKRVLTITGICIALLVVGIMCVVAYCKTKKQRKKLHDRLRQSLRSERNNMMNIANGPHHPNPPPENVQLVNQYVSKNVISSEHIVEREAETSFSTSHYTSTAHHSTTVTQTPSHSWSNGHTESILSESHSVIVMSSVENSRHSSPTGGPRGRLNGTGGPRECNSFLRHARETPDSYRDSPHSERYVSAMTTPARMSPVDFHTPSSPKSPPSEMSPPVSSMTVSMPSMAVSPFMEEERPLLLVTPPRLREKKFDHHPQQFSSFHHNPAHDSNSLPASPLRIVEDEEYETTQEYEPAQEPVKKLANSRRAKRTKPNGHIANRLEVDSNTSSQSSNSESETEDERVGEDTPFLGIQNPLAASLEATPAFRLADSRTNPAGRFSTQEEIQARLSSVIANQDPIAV
# [7] = system: Neuregulin-1 EGF-like domain; test: small molecules binding NRG1 EGF domain – biochemical, small-molecule microarray, 635 nm fluorescence, primary screen (AID 1081); conditions: higher = more signal;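 also: binding of the protein to compounds printed on small-molecule microarray slides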
# [8] = FRG1 expression reporter modulators in myotubes – cell-based, C2C12 myotubes, firefly/Renilla luciferase, luminescence, FRG1 inhibition for FSHD, primary screen (AID 1084); conditions: FRG1 promoter luciferase, higher = more signal, called active from +8 up or from −8 down
# [9] = small molecules captured by biotinylated probe aFST – biochemical, small-molecule microarray, fluorescence 635/667, stem cell growth factor project, primary screen (AID 1086); conditions: higher = more signal;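 also: score merges 667 nm fluorescence with signal-to-noise of each printed compound spot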
# [10] = binders of probe aHhip on microarray, primary screen, stem cell growth factor project, biochemical, small-molecule microarray, fluorescence 635/667 (AID 1087); conditions: higher = more signal;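 also: score merges spot fluorescence at 667nm with spot signal to noise ratio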
SMILES,composite z-score [1],composite z-score [2],composite z-score [3],composite z-score [4],composite z-score [5],composite z-score [6],composite z-score [7],z-score [8],composite z-score [9],composite z-score [10]
O=C1C[C@]2(c3ccc([N+](=O)[O-])cc3)C(=O)N(Cc3ccccc3)c3cc(CO)ccc3[C@H]2N1C1CCCCC1,-0.391 and -0.0715,0.0304 and -0.0759,-0.145 and 0.103,-0.416 and 0.208,0.168 and 0.853,-0.183 and 0.819,1.25 and 1.12,-0.0521 (inactive) and 0.981 (inactive),-0.0791 and -0.129,-0.185 and 1.38
COC(=O)C1=C(C)N(Cc2ccccc2)C2=C3C(=O)N(C)C(=O)[C@@H]3[C@@](O)(C(=O)OC)C(=O)N2[C@@H]1c1ccccc1,-0.0472 and -0.448,0.131 and 0.375,-0.0301 and -0.0158,0.721 and 0.128,0.356 and 0.415,-0.239 and -0.0154,-0.322 and -0.0698,0.121 (inactive) and -0.811 (inactive),0.224 and -0.114,0.251 and -0.0645
C=C[C@@H](OC)[C@H](O)c1ccc(O)c(F)c1,1.24 and 0.937,-0.598 and -1.38,-0.183 and -0.222,-0.609 and -0.315,-1.74 and -0.398,-0.725 and -0.815,-0.564 and -0.928,0.679 (inactive) and -0.707 (inactive),-1.4 and -1.25,-0.0708 and -0.175
CCOC(=O)C[C@H]1[C@H](OC(=O)c2ccccc2-c2ccccc2)[C@@H](NC(=O)c2ccccc2)c2cc(OCCCO)ccc2N1C(=O)c1ccc2ccccc2n1,-0.0767 and -0.127,0.455 and 0.0871,0.0047 and -0.094,0.507 and 0.191,0.708 and 0.964,-0.106 and 0.749,0.738 and 0.565,-0.129 (inactive) and -0.113 (inactive),0.214 and 0.306,0.347 and -0.0994
C[N+](C)(C)CCCCCCNC(=O)[C@@H]1C[C@@H]2C(=O)N[C@@H](CCCC[N+](C)(C)C)C(=O)N2[C@@H]1c1ccc(O)cc1,0.245 and -0.175,0.0279 and -0.0321,-0.12 and -0.181,0.0015 and -0.155,-0.423 and -0.213,0.142 and 1.11,1.35 and 1.36,0.403 (inactive) and 2.73 (inactive),-0.12 and -0.0447,-0.206 and -0.266
C[N+](C)(C)CCCCCCNC(=O)[C@H]1C[C@H]2C(=O)N[C@@H](CCCC[N+](C)(C)C)C(=O)N2[C@H]1c1cccc(OCCO)c1,-0.54 and 1.52,0.5 and 0.444,-0.0546 and 0.0108,-0.232 and 0.0517,-0.004 and -0.276,0.55 and -0.353,1.2 and 1.47,3.98 (inactive) and 3.53 (inactive),0.469 and 0.696,-0.293 and 0.535
C=C[C@H](OC)[C@@H](O)c1ccc(OCCO)cc1,1.29 and 1.32,-0.768 and -0.833,-0.219 and -0.121,-1.19 and -0.295,-1.86 and -1.69,-0.102 and -0.296,0.604 and 0.0642,0.298 (inactive) and 0.277 (inactive),-1.29 and -0.821,-0.405 and -0.268
C=CCN(C(=O)C(c1cccs1)N(CCOCCO)C(=O)/C=C\C(=O)O)c1ccc(OC)cc1 (stereo not given),-0.454 and 0.71,-0.415 and -1.59,-0.103 and -0.186,-0.729 and -1.06,-1.03 and -1.83,-0.933 and -1.12,-0.247 and -0.936,-0.993 (inactive) and -0.205 (inactive),-0.348 and -0.687,-0.301 and -0.226
Cc1cc2c(nc1C)CCCN2CC(O)CN1CCCc2nc(-c3ccc(Br)cc3)ccc21 (stereo not given),0.738 and 1.41,0.694 and 0.644,0.115 and 0.363,0.902 and 0.602,1.15 and 1.39,1.56 and 1.11,1.16 and 1.11,4.83 (inactive) and 2.39 (inactive),0.916 and 0.891,0.968 and 2.11
CN1C(=O)C2CC=C([C@H]3Oc4ccccc4S(=O)(=O)N4CCC[C@@H]34)CC2C1=O (stereo not given in full),-0.203 and -0.0284,0.157 and 0.0061,-0.133 and -0.149,0.0694 and -0.0366,-1.05 and -0.369,0.75 and -0.641,0.151 and -0.561,0.74 (inactive) and 1.05 (inactive),-0.311 and -0.365,-0.0645 and -0.123
C=CCN(CCCCC)C(=O)C1N(C(C)(C)CO)C(=O)C2C(C(=O)O)C3C=CC21O3 (stereo not given),0.215 and 0.754,-0.806 and -0.866,-0.223 and -0.193,-1.26 and -2.17,-1.64 and -2.02,-0.729 and 1.18,-0.369 and -0.726,0.521 (inactive) and 1.02 (inactive),-2.01 and -0.558,-0.261 and 0.0274
C=CCN(Cc1ccccc1)C(=O)C1N(c2ccc(CCO)cc2)C(=O)C2C(C(=O)O)C3C=CC21O3 (stereo not given),1.72 and 0.902,-0.723 and -0.963,-0.194 and -0.19,-0.362 and -0.749,-2.7 and -2.66,0.191 and -0.96,0.161 and -0.559,2.4 (inactive) and 1.24 (inactive),-1.44 and -0.907,-0.0994 and -0.431
CC(CO)N1C(=O)[C@@H]2C3C(=O)OCCC=C[C@H]3OC23C=CCN(C(C)(C)C)C(=O)[C@@H]13 (stereo not given in full),0.589 and 0.169,-0.848 and -0.0168,-0.158 and -0.0296,-0.884 and 0.546,-1.01 and 0.13,-0.551 and 0.91,0.369 and 1.41,0.714 (inactive) and 0.355 (inactive),-0.547 and -0.0366,-0.134 and 0.0749
COC(=O)C1=C(C)N(Cc2ccccc2)C2=C3C(=O)N(c4ccccc4)C(=O)[C@@H]3[C@@](O)(C(=O)OC)C(=O)N2[C@@H]1c1ccccc1,-0.302 and -0.483,0.205 and 0.642,-0.118 and -0.137,0.738 and 0.591,0.897 and 1.21,0.383 and 0.418,1.02 and 0.99,0.0445 (inactive) and -1.22 (inactive),0.366 and 0.346,-0.166 and -0.375
C=CCN(C(=O)C1N(c2ccc(CCO)cc2)C(=O)C2C(C(=O)O)C3C=CC21O3)c1ccc(OC)cc1 (stereo not given),0.0619 and 0.336,-0.767 and -0.885,-0.226 and -0.276,-0.19 and -1.02,-0.903 and -1.23,-0.0224 and -1.32,0.939 and -0.115,4.82 (inactive) and -0.639 (inactive),-0.477 and -1.4,-0.132 and -0.236
CCOC(=O)C[C@H]1[C@H](OC(=O)c2ccccc2-c2ccccc2)[C@@H](NC(=O)Cc2ccc(OC)cc2)c2cc(OCCCO)ccc2N1C(=O)c1ccc2ccccc2n1,-0.21 and 0.27,0.266 and 0.395,-0.0781 and 0.16,0.27 and 0.319,0.305 and 0.361,0.147 and 0.653,-0.529 and 0.0101,-0.0725 (inactive) and 0.266 (inactive),0.442 and 0.575,-0.0645 and -0.0672
